From PubChem BioAssay AID493085 (Broad Institute, 2011) come the findings set out here.

The campaign covered roughly 2,400 compounds. About 360 (15%) were called active. Another 5% or so got no clear call; they are omitted.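 How the source made its calls: active means falling-signal curve with half-maximal concentration at or below ten times the top tested dose; inconclusive means flat fit at 30 to 70% inhibition, or poor fit; inactive means signal rise, flat within 30%, or potency beyond limit.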 Not all results are given here. Measured potencies and affinities stand elsewhere.

The nature of this experiment: Tet-On RFP internal-standard readout, HSF1 screen, dose response, cell-based, NIH3T3 R4, HSE-GFP and Tet-On RFP, cherry-pick, set 3 (AID 493085).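 Further: cells heat shocked 2 h at 42 °C with doxycycline to induce reporters.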 The note with it: NIH3T3 R4 HSE-GFP/Tet-RFP reporter, fluorescence, 48 h; series mostly up to 19.5 µM.
As for `OC1(c2ccc(Br)cc2)CCN(Cc2cccc(Br)c2)CC1`, the result was inactive.
For `Cn1ccnc1SCC(=O)N(C1CCCCC1)C1CCCCC1` the value was “inactive”; for `COc1cc(C(=O)N(C)C2CCCN(Cc3ccccc3F)C2)cc(OC)c1OC` (centres undefined), “inactive”; for `CS(=O)(=O)N(CC(=O)O)c1ccc(C23CC4CC(CC(C4)C2)C3)cc1`, “inactive”.
Regarding `O=C(CCC1CCCNC1)c1ccccc1` (centres undefined), the result was inactive.
As to `CC(=O)c1cnn(-c2c(Cl)cc(Cl)cc2Cl)c1C`, the outcome was inactive.
As to `CC(C)Oc1ccc(C(=O)O)cc1`, the result was inactive.
For `NC(=O)c1ccsc1NC(=O)C1CCCCC1`, the result was inactive.
For `COC(=O)c1cccc(N2C(=O)C3CC=CCC3C2=O)c1` (centres undefined) the value was “inactive”.
As for `O=C(N/N=C/c1ccc(F)cc1)c1ccc(OCc2ccccc2)cc1`, the compound was called inactive.
With `COc1ccc(C(=O)Nc2ccccc2C(=O)N/N=C/c2ccc(O)c(OC)c2)cc1`, the compound was called inactive.
Then `O=C(N/N=C/c1cc([N+](=O)[O-])ccc1O)c1ccncc1`, with “inactive”; and `CCOc1cc(N2CCOCC2)c(OCC)cc1NC(=O)c1cc(-c2ccco2)nc2ccccc12`, with “inactive”; and `COC(=O)[C@H](C)NC(=O)NCCC1=CCCCC1`, with “inactive”.
For `Cc1ccc(C(=O)/C=C/Nc2ccccn2)cc1` the value was “inactive”; for `COC(=O)c1nn(-c2cccc(C(F)(F)F)c2)c(=O)cc1Sc1ccccn1`, “inactive”; for `CCCCOc1ccc(C2C(=O)N(C3CCCCC3)CC(=O)N2CC2CCCO2)cc1` (centres undefined), “inactive”.
For `CCOC(=O)c1c(C)[nH]c(C2=NNC(=Nc3cccc(Cl)c3)SC2)c1C` the value was “inactive”; for `CC(C)(C)N=C1NN=C(c2ccc(Cl)cc2)CS1`, “inactive”; for `CC(C)(C)c1ccccc1NC(=O)NC1CCN(Cc2c(F)cccc2Cl)CC1`, “inactive”.
Consider `COc1ccccc1NC1=C(Cl)C(=O)N(C2CCCCC2)C1=O`, for which the call was inactive.
With `CCOC(=O)Cc1csc(NC(=O)c2sc3nc4ccc(CC)cc4cc3c2N)n1`, the compound was classed as inactive.
For `O=C1c2ccccc2C(O)N1c1ccccc1` (centres undefined), the compound was classed as inactive.
Take `Cc1ccnc(N2CCCC(C(=O)NCc3cccs3)C2)n1` (centres undefined): the call was inactive.
With `O=C(O)CCn1cc(/C=C2\NC(=S)N(c3ccccc3)C2=O)c(-c2ccc(Br)cc2)n1`, the result was inactive.
Then `Cc1noc(C)c1COc1ccc(C(=O)OCC(=O)Nc2c(C)n(C)n(-c3ccccc3)c2=O)cc1`, with “inactive”; and `COc1cccc(CNc2ccc(S(N)(=O)=O)cc2)c1OC`, with “inactive”; and `COc1cc(/C=C/c2nc(N)nc(-c3ccccc3O)n2)cc(OC)c1OC`, with “inactive”.
For `CN=c1scc(-c2ccccc2F)n1/N=C/c1ccc[nH]1` the value was “inactive”; for `Cc1cc(C)c(NC(=O)CSc2nnc(-c3ccncc3)n2Cc2ccco2)c(Cl)c1`, “inactive”.
As to `CCOc1ccc(NCc2nnc(SCc3ccccc3Cl)n2-c2ccccc2)cc1`, the compound was called inactive.
Then `CCc1ccccc1-n1c(SCC(=O)Nc2ccc3c(c2)OCCO3)nc2[nH]ncc2c1=O`, with “inactive”; and `CCCCn1c(=O)n(CC(=O)Nc2c(CC)cccc2CC)c(=O)c2c1nc(CO)n2CCC`, with “inactive”.
With `CCOC(=O)Cn1c(CN2CCN(c3cccc(Cl)c3)CC2)nc2c1c(=O)[nH]c(=O)n2C`, the call was inactive.
Then `Cc1[nH]n(-c2ccccc2)c(=S)c1C=Nc1cccc([N+](=O)[O-])c1`, with “inactive”.
Regarding `CCOc1ccc(/C(O)=C2/C(=O)C(=O)N(CCCn3ccnc3)C2c2cccs2)cc1Cl` (centres undefined), the result was inactive.
Take `Cc1ccc(S(=O)(=O)N2CCN(C(=O)c3cccc(F)c3)CC2)cc1`: the compound was called inactive.
With `O=C(O)c1cc(-c2cccc3ccccc23)nc2ccccc12`, the outcome was inactive.
For `Cc1nc(NC(C)c2ccccc2)sc1C(=O)Nc1ccccc1` (centres undefined) the value was “inactive”; for `CC(C)Sc1nc2sccc2c(=O)n1-c1ccccc1`, “inactive”; for `COc1cccc(C(=O)Nc2ccc(NC(=O)C3CC=CCC3C(=O)O)cc2)c1` (centres undefined), “inactive”.
For `CC(C)CN(CC(C)C)C(=S)NC1CCCCC1` the value was “inactive”.
For `O=[N+]([O-])c1ccc(N2CCN(Cc3ccc4c(c3)OCO4)CC2)nc1`, the result was inactive.
Consider `O=C(NCc1ccc2c(c1)OCO2)c1cc2c(s1)CS(=O)(=O)C2`, for which the compound was called inactive.
Then `COc1ccccc1NC(=O)c1ccc([N+](=O)[O-])o1`, with “inactive”; and `COc1cc(C(=O)Nc2ccccc2NC(=O)c2cc(OC)c(OC)c(OC)c2)cc(OC)c1OC`, with “inactive”.
For the compound `Cc1c(C(=O)NCc2ccc3c(c2)OCO3)sc2nc(-c3ccccc3)cn12`, the call was inactive.
Regarding `Cc1cccc(NC(=O)CN2C(=O)N/C(=C/c3cc(C)n(C(C)C)c3C)C2=O)c1`, the outcome was inactive.
Then `CCn1c(COc2ccc(C)cc2)nnc1SCC(=O)Nc1ccc2c(c1)OCCO2`, with “inactive”; and `COc1ccccc1Nc1nc(NCCCN(C)C)nc(N)c1[N+](=O)[O-]`, with “inactive”; and `CCN(C(=O)Cn1c([N+](=O)[O-])cnc1C)c1ccccc1`, with “inactive”.
For `CC(C)(C)c1cnnn1-c1ccc(C(=O)CCl)cc1`, the result was inactive.
For `CC1(C)CC(=O)C2=C(C1)N(c1ccc(F)cc1)C(=O)CC2c1ccccc1` (centres undefined) the value was “inactive”; for `O=C(COC(=O)c1cnccn1)Nc1ccc(Cl)cn1`, “inactive”; for `Cc1cc(C(=O)COC(=O)C2CC2)c(C)n1-c1ccc(F)cc1`, “inactive”.
Then `Cc1cc(C(=O)CSc2nnc3ccccn23)c(C)n1-c1ccccc1`, with “inactive”; and `COc1ccc(C(=O)CSc2nc(C)cc(=O)[nH]2)cc1C`, with “inactive”; and `CC1C=Cc2ccccc2N1C(=O)c1ccccc1` (centres undefined), with “inactive”.
Then `O=C(OCCN1CCN(c2ncc(C(F)(F)F)cc2Cl)CC1)c1ccc(Cl)cc1`, with “inactive”.
For `CCN1CCN(c2cc(C)c3cc(NC(=S)N4CCCC(C)C4)ccc3n2)CC1` (centres undefined), the compound was classed as inactive.
Then `COc1cccc(CC2(CO)CCN(S(=O)(=O)c3ccc(OC)cc3OC)CC2)c1`, with “inactive”; and `CC(C)CC(C(=O)Nc1cccc(O)c1)N1C(=O)c2ccccc2C1=O` (centres undefined), with “inactive”; and `COCCN(C(=O)COC(=O)/C=C/c1ccc(C(F)(F)F)cc1)c1c(N)n(Cc2ccccc2)c(=O)[nH]c1=O`, with “inactive”.
Then `Cc1ccccc1OCC(=O)Nc1ccc([N+](=O)[O-])cc1`, with “inactive”; and `Cc1ccccc1OCC(=O)OCC(=O)c1ccc(-c2ccccc2)cc1`, with “inactive”; and `CN(Cc1ccccc1)C(=O)CCn1c(=O)oc2ccccc21`, with “inactive”.
In the case of `Cc1ccc(S(=O)(=O)NC(C)(C)CSc2nncn2N)cc1`, the outcome was inactive.
Then `CC1(C)C=C2C(=NN(c3ccccc3)C(N)=C2C#N)CO1`, with “inactive”.
On to `O=C(CCl)Nc1ccccc1C(=O)c1ccccc1`, for which the result was inactive.
For `Fc1ccc(-n2cc(CNCCc3ccccn3)c(-c3ccccc3Cl)n2)cc1`, the outcome was inactive.
Then `O=C(CN1CCN(C(=O)c2ccccc2)CC1)Nc1ncc(Br)cc1Br`, with “inactive”; and `O=C(OCc1cc(=O)n2cc(Br)ccc2n1)C1COc2ccccc2O1` (centres undefined), with “inactive”.
Regarding `COc1ccc(CN(CCCN2CCOCC2)C(=O)Nc2cccc(Cl)c2)cc1OC`, the compound was called inactive.
Then `CCOC(=O)c1sc(NC(=O)Nc2ccccc2F)nc1C`, with “inactive”.
Then `CCOC(=O)Cc1cnc(NC(=O)c2ccccc2)s1`, with “inactive”.
For `CN1CCN(c2ccc(NC(=O)c3ccc4ccccc4c3)cc2)CC1` the value was “inactive”; for `COc1ccc(C(C(=O)NC2CCCCC2)N(C(=O)CCl)c2cccc(Cl)c2)cc1` (centres undefined), “inactive”.
`COc1ccc(C(C)NC(=S)NC2CCCCC2)cc1OC` (centres undefined): the call was inactive.
`Cc1ccc(Cn2c(=N)n(CC(=O)c3ccccc3)c3ccccc32)cc1`: the compound was called inactive.
Regarding `CCCCSC1=C(C#N)C(c2ccccc2C)CC(=O)N1` (centres undefined), the result was inactive.
Then `O=C(CCc1ccccc1)Nc1cccc([N+](=O)[O-])c1`, with “inactive”.
For `Cc1nc(-c2ccc(Cl)cc2)sc1C1(C)CC(c2ccc(Cl)cc2)=NO1` (centres undefined) the value was “inactive”; for `CN(C)c1nc(OCCNC(=O)COc2ccc(Cl)cc2Cl)nc(N(C)C)n1`, “inactive”; for `Cc1cccc(C(=O)NC2CCN(C(=O)Nc3ccc(F)cc3)CC2)c1`, “inactive”.
Take `C[n+]1c(/C=C/c2ccc3c(c2)OCO3)ccc2ccccc21`: the compound was classed as inactive.
For `CCc1cc(C(=O)NCC(C)(C)N2CCOCC2)sc1C` the value was “inactive”.
For `CCOC(=O)c1ccc(NC(=O)NS(=O)(=O)c2ccc(C)cc2)cc1` the value was “inactive”; for `CCOc1ccc(NC(=O)c2cccnc2C(=O)O)cc1`, “inactive”; for `N=C1C(c2nc3ccccc3[nH]2)=C(O)CN1c1ccc(CC(=O)O)cc1`, “inactive”.
In the case of `O=C(O)c1ccc(N2C(=O)CC(N3CCN(c4cccc(C(F)(F)F)c4)CC3)C2=O)cc1` (centres undefined), the compound was classed as inactive.
On to `O=C(NNc1nc2ccccc2s1)Nc1ccccc1`, for which the outcome was inactive.
As for `COc1ccccc1Nc1ccc2nonc2c1[N+](=O)[O-]`, the result was inactive.
Then `Cn1ccnc1Sc1cc(NCCCO)c([N+](=O)[O-])c2nonc12`, with “inactive”; and `COc1ccc(NC(=S)Nc2ccc(Oc3ccccc3)cc2)cc1`, with “inactive”.
Consider `Cc1cc(=O)oc2c(C)c(OC(C)C(=O)NCCCN3CCOCC3)ccc12` (centres undefined), for which the compound was classed as inactive.
In the case of `Cc1c(O)ccc2c(CC(=O)N[C@@H](Cc3ccc(O)cc3)C(=O)O)cc(=O)oc12`, the call was inactive.
As to `Cc1cc(NC(=O)COc2coc(CN3CCN(c4ccccc4F)CC3)cc2=O)no1`, the compound was classed as inactive.
On to `CCOC(=O)c1cc(C#N)c(NCc2ccccc2)nc1C`, for which the result was inactive.
For `Cc1ccc(S(=O)(=O)CCC(=O)Nc2ccc(Br)cc2)cc1`, the result was inactive.
Then `O=C(O)c1cc(S(=O)(=O)Nc2ccc3c(c2)OCCO3)c(Cl)cc1Cl`, with “inactive”; and `CCc1ccc(-c2nc(CS(=O)CC(=O)NCc3cccnc3)c(C)o2)cc1` (centres undefined), with “inactive”; and `COc1ccc(OC)c(NC(=S)NCc2cccnc2)c1`, with “inactive”.
Turning to `COc1ccc(OC)c(NC(=O)CSc2nc3ccccc3cc2Cc2ccccc2)c1`, the compound was classed as inactive.
Then `COc1ccc(N(CC(=O)NCc2ccc(F)cc2)C(=O)Cn2nnc(-c3ccc(C)o3)n2)cc1OC`, with “inactive”.
For `O=C(Cn1cnc2c(nnn2Cc2ccc(Cl)cc2)c1=O)N1CCCc2ccccc21` the value was “inactive”; for `CCN(c1ccccc1)S(=O)(=O)c1ccc(Cl)c(C(=O)N(CC2CCCO2)C2CCS(=O)(=O)C2)c1` (centres undefined), “inactive”; for `O=C(O)c1csc(-c2ccccc2)n1`, “inactive”.
For `Cc1cc(/C=C2\SC(=S)N(Cc3ccco3)C2=O)c(C)n1-c1ccccc1` the value was “inactive”; for `Cc1cc(C(=O)CN2CCC(C)CC2)c(C)n1-c1ccccc1F`, “inactive”.
